The list is not random: actives were taken first. Their share in the collection is about 3.2%.
PHOSPHO1 inh = PubChem AID 1565; recombinant PHOSPHO1, absorbance phosphatase assay; inhibition, % at 13.3 µM; hit rate 1.1% among 290,000; in the data active = inhibition above about 60%
HDAC3 inh = HDAC3 deacetylase inhibitors, primary screen, biochemical, fluorescence, cell-free homogeneous; recombinant HDAC3, fluorogenic peptide/trypsin coupled; inhibition, % at 8.3 µM; hit rate 0.15% among 320,000; AID 2718, 2010; in the data active = inhibition above about 26%, passing the limit was not always enough
ANO1 block = TMEM16A chloride channel inhibitors, primary screen, cell-based, HTS. normalized B-score (activity score, 25-100; higher = stronger inhibition) at 10 µM. hit rate 1.2% among 310,000. HEK293 TMEM16A/YFP iodide influx fluorescence, ionomycin. Anoctamin-1 (Mus musculus), Q8BHY3;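 active = ratio plate-corrected score three or more library SD toward inhibition, starting fluorescence score within five deviations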;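 note: score derived from kinetic fluorescence span divided by baseline fluorescence per well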
TMEM16A act = TMEM16A chloride channel activators or potentiators, primary screen, cell-based, HTS; Anoctamin-1 (Mus musculus), Q8BHY3; B-score at 10 µM; HEK293 TMEM16A/YFP-H148Q/I152L, iodide quench fluorescence; hits give low values; AID 623877, 2012; hit rate 0.3% among 340,000;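 active = fluorescence-ratio B-score plate-corrected deviation score at least 3 library SD below zero, with starting fluorescence score within 5 deviations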;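 note: channel opened by trigger with iodide after compound preincubation; score built on the fluorescence ratio of max minus min over baseline; more negative score means more quench and so TMEM16A activation or potentiation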
CHT PAM = CHT positive allosteric modulators, primary screen, cell-based, membrane potential dye, choline EC20; High affinity choline transporter 1 (Homo sapiens), Q9GZV3; CHT-expressing cells; hits give high values; LV-AA mutant CHT in HEK293 cells; B-score at 10 µM; hit rate 0.49% among 310,000; AID 488977, 2010;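 active = initial fluorescence not abnormally high and integrated response B-score, plate-corrected, over 3 SD above library mean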
Target sequence (Q9GZV3 whole entry, looked up): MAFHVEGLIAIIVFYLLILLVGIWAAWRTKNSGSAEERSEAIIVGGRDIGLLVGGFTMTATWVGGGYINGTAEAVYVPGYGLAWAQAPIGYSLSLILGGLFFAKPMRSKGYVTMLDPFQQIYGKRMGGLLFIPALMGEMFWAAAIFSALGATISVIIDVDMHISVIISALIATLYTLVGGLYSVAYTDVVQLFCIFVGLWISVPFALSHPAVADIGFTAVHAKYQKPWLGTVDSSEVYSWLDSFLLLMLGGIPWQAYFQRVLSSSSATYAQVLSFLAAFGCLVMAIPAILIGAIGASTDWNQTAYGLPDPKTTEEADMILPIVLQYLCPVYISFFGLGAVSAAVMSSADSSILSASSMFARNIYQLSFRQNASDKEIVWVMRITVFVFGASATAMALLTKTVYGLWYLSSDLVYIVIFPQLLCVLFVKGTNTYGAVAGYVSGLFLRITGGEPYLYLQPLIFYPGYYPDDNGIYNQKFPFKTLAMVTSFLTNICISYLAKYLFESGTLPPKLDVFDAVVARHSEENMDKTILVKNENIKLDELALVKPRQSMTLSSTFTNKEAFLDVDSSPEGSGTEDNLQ
CHT inh = inhibitors of human choline transporter CHT. B-score at 10 µM. AID 488975, 2010. hit rate 0.86% among 310,000. High affinity choline transporter 1 (Homo sapiens), Q9GZV3. CHT-expressing cells, membrane potential dye, choline response; hits give low values;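 active = B-score over 3 SD under the library average, and starting fluorescence ratio not unusually high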;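 note: choline stimulus applied at its EC90 after an EC20 pre-addition; B-score computed on integrated fluorescence ratio after choline addition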
* = called active by the depositor; i = inactive; ? = inconclusive; nt = no result shown.

SMILES	PHOSPHO1 inh	HDAC3 inh	ANO1 block	TMEM16A act	CHT PAM	CHT inh
COc1cc(C)c(S(=O)(=O)Nc2ccccc2F)cc1C	-18	-1	i	i	i	i
C=CC[n+]1c(/C=C/c2ccc(OC(C)=O)c(OC)c2)ccc2ccccc21	48	9	i	i	7.4*	i
CCCCOc1ccc(CSc2nc(C)[nH]c2[N+](=O)[O-])cc1[N+](=O)[O-]	61*	2	i	i	i	i
CCc1nnc(NS(=O)(=O)c2ccc(NC(=O)c3cccc4ccccc34)cc2)s1	-2	2	i	i	i	i
COc1ccccc1OCCn1cc(/C=N/NC(=O)c2ccncc2)c2ccccc21	60*	9	i	i	i	i
Cc1nnc(SC2CC(=O)N(c3ccccc3)C2=O)s1 (stereo not drawn)	-4	1	i	i	i	i
CCCCN(CC)CCCNC(=O)c1cn(C)c2ccc(S(=O)(=O)N(C)C3CCCCC3)cc2c1=O	13	4	i	i	i	i
Cc1ccccc1OC(C)C(=O)N1CCC(Cc2ccccc2)CC1 (stereo not drawn)	68*	nt	i	i	i	i
Oc1ccc(CNc2ccccc2)c2cccnc12	51	2	i	nt	i	i
O=S(=O)(Nc1cc(S(=O)(=O)N2CCOCC2)ccc1O)c1ccc2c(c1)OCCCO2	nt	3	nt	-22*	nt	nt
C=CCn1c(SCC(=O)O)nnc1-c1ccc(C(C)(C)C)cc1	94*	0	i	i	i	i
O=C(NC(=S)NNC(=O)c1cccs1)c1ccccc1	-117	-2	i	i	i	i
CC(C)(C)C(=O)NCc1ccc(C(=O)CN2C(=O)NC3(CCCC3)C2=O)s1	nt	nt	nt	i	nt	nt
O=C1c2ccccc2C(=O)N1CCCc1nc(-c2ccccn2)no1	0	nt	i	i	i	i
O=C(NCc1ccccn1)c1coc(=O)c(Br)c1	10	-7	100*	i	i	i
Cc1cc(N2CCN(c3nc(-c4ccc([N+](=O)[O-])cc4)cs3)CC2)c2ccccc2n1	-14	3	i	i	i	i
CC(=O)Nc1ccc(NC(=O)CCCCCN2C(=O)c3ccccc3C2=O)cc1	13	1	i	i	i	i
COc1cc(S(=O)(=O)N2CCOCC2)ccc1NC(=O)CSc1nnc(N)s1	65*	0	i	i	i	i
COc1ccc(OCc2n[nH]c(=S)n2-c2ccc(C)cc2)cc1	92*	7	i	i	i	i
COc1ccc(CC(=O)NCc2cn3ccsc3n2)cc1	6	0	i	i	i	i
Oc1ccc(CCNc2ncnc3ccc(Cl)cc23)cc1	10	1	100*	i	i	i
CN=C(Nc1ccc2c(c1)OCO2)SC1CC(=O)N(c2ccccc2)C1=O (stereo not drawn)	-4	2	25*	i	i	i
CC(C)CCN1CCN(Cc2cc(F)ccc2-n2cccn2)CC1CCO (stereo not drawn)	10	8	i	i	i	i
CC(OC(=O)c1n[nH]c2ccccc12)C(=O)Nc1ccccc1[N+](=O)[O-] (stereo not drawn)	nt	7	nt	i	nt	nt
c1ccc2c(c1)nnn2Cc1nnc2sc(-c3ccc4c(c3)OCCO4)nn12	48	-1	i	i	i	i
CCOC(=O)N1CCN(c2nc3c(c(=O)[nH]c(=O)n3C)n2Cc2ccccc2Cl)CC1	7	nt	nt	nt	nt	nt
CCCSC1=N/C(=C\C=C\c2ccco2)C(=O)S1	90*	3	i	i	i	i
CN(C)CC1CCCCC1OC(=O)c1ccc(Cl)cc1 (stereo not drawn)	-10	-6	i	i	i	i
COc1ccc(OC)c(C2CC(=O)N3CN(c4ccccc4F)CSC3=C2C#N)c1 (stereo not drawn)	86*	?	i	i	i	i
